Test results from PubChem BioAssay (NCI).
About 79,000 compounds went through this panel and 15% of them were active in at least one assay; those are over-represented in the sample as a whole. Active and inactive are the calls of the source. Cut-off read from the data, not from the text of the source: active = growth inhibition above about 70%; inactive = the rest.

Key:
[1] = NCI Yeast Anticancer Drug Screen. Data for the rad50 strain (AID 155);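 note: 0% = growth of vehicle-only cultures of the same strain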; conditions: S. cerevisiae rad50 strain growth inhibition; at 50.0 µM; active compounds read high
How it was run: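 Cells are treated with compound, grown, and their growth is then scored against vehicle-only cultures of the same repair-deficient yeast strain.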

[2] = NCI Yeast Anticancer Drug Screen. Data for the mec2-1 strain (AID 157); conditions: S. cerevisiae mec2-1 strain, at 50.0 µM, active compounds read high
How it was run: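 Vehicle-treated cultures served as reference for growth inhibition of compound-exposed mec2-1 yeast.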

[3] = NCI Yeast Anticancer Drug Screen. Data for the sgs1 mgt1 strain (AID 161);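 note: 0% = growth of cultures given vehicle only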; conditions: S. cerevisiae sgs1 mgt1 strain, at 50.0 µM, active compounds read high
How it was run: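 Read-out: growth inhibition vs vehicle controls. Cells: mutant yeast strain deficient in DNA damage repair.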

[4] = NCI Yeast Anticancer Drug Screen. Data for the cln2 rad14 strain (AID 165);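 note: 0% = growth equal to vehicle treated cultures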; conditions: S. cerevisiae cln2 rad14 strain, at 50.0 µM, active compounds read high
How it was run: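 Each compound was tested on cln2 rad14 yeast. Inhibition of growth was calculated against vehicle-exposed controls.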

[5] = NCI Yeast Anticancer Drug Screen. Data for the bub3 strain (AID 167); conditions: S. cerevisiae bub3 mutant strain, at 50.0 µM, active compounds read high
How it was run: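 Part of a panel of yeast mutants defective in DNA damage repair or cell cycle regulation. Each strain is grown with compound, and inhibition is calculated relative to solvent-treated cultures.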

[6] = NCI Yeast Anticancer Drug Screen. Data for the mlh1 rad18 strain (AID 175); conditions: S. cerevisiae mlh1 rad18 strain growth inhibition; at 50.0 µM; active compounds read high
How it was run: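 Vehicle-treated cultures served as the reference for growth inhibition in a yeast strain carrying DNA damage repair alterations exposed to each compound.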

Measured: growth inhibition

COc1cc2nc(C)oc(=O)c2cc1OC
inactive: [1] 19.1% | [2] -16.8% | [3] 10.9% | [4] -28.4% | [5] -12.3% | [6] 0.85%

CCC(/C=C\C(C)C1CCC2C3CC=C4CC(OS(=O)(=O)c5ccc(C)cc5)CCC4(C)C3CCC12C)C(C)C (stereo not given)
inactive: [1] -9.9% | [2] -3.95% | [3] -16.6% | [4] -5.6% | [5] 1.1% | [6] -32.1%

CCCCS(=O)(=O)Nc1cccc(C(=O)O)c1
inactive: [1] 2.85% | [2] -9.1% | [3] 20.9% | [4] -17.4% | [5] 39.8% | [6] -7.15%

Clc1ccc(C(n2cc(Br)cn2)n2cc(Br)cn2)cc1
active: [1] 89.6% | [2] 90.8% | [3] 90.7% | [4] 90.2% | [5] 91% | [6] 87.5%

N#CCCCN1C(=O)c2ccccc2C1=O
inactive: [1] -22.1% | [2] -18.9% | [3] -8.25% | [4] 21% | [5] -15.5% | [6] -18.4%

Cn1cc(S(=O)(=O)NC(=O)Nc2ccc(Cl)cc2)c(=O)c2ccc(Cl)cc21
inactive: [1] 21.6% | [2] 20.8% | [3] 23.1% | [4] -17.5% | [5] 33.2% | [6] 8.75%

O=C(CC(O)(C(F)(F)Cl)C(F)(F)Cl)c1cccc([N+](=O)[O-])c1
active: [1] 77.5% | [3] 81.5% | [4] 72.5% | [6] 95.8%
inactive: [2] 62% | [5] 61%

C/C(=N\Nc1ccc([N+](=O)[O-])cc1[N+](=O)[O-])C1(C)CC=CCC1C (stereo not given)
inactive: [1] -3.9% | [2] -3.35% | [3] 0.4% | [4] 6.05% | [5] -1.7% | [6] -1.45%

O=C(c1ccccc1)c1c(-c2ccccc2)sc2nc3ccccc3nc12
inactive: [1] 3% | [2] 18.3% | [3] 3.2% | [4] 29.1% | [5] 2.65% | [6] 11.2%

CCC(CCC(C)C)(SCC(N)=O)C(=O)O (stereo not given)
inactive: [1] -4.75% | [2] -5.15% | [3] -26% | [4] -39.3% | [5] 0.2% | [6] -38%

CC(C)C1N=C(N)N=C(N)N1c1ccc(Cl)c(Cl)c1 (stereo not given)
inactive: [1] 17.4% | [2] 10.1% | [3] 8% | [4] -16.9% | [5] 5.25% | [6] 6.6%

COc1ccc(C(c2cc3c(cc2O)OCO3)n2ccnc2)cc1 (stereo not given)
inactive: [1] 9.45% | [2] 11.8% | [3] 12.3% | [4] -55.5% | [5] 12.1% | [6] 4.9%

S=C1NC(c2ccccc2)Nc2ccccc21 (stereo not given)
inactive: [1] 6.5% | [2] 15.9% | [3] -5.5% | [4] -40.3% | [5] -12.9% | [6] 3.75%

COC1CCCCC(=NNC(N)=O)CCCC1 (stereo not given)
inactive: [1] -0.2% | [2] -2.65% | [3] -13.2% | [4] -44.6% | [5] -7.15% | [6] -1.15%

C=CN1C(=O)c2ccccc2C1=O
inactive: [1] -12.8% | [2] -12.4% | [3] -8.95% | [4] 6.3% | [5] -6.5% | [6] -24%

CC(F)(F)C(F)(F)C(=O)CC(=O)C(F)(F)F.CC(F)(F)C(F)(F)C(=O)CC(=O)C(F)(F)F.[Cu]
inactive: [1] -9.15% | [2] -20.4% | [3] -9.75% | [4] -72% | [5] 1.95% | [6] -43.6%

OC1(c2ccccc2)c2ccccc2NC2=NCCN21 (stereo not given)
inactive: [1] -14.7% | [2] -12.4% | [3] -10.7% | [4] -10.5% | [5] -45.9% | [6] -16.9%

CC(C)CCCC(C)C1CCC2C(CC(=O)O)C(C3(C)CCC(O)CC3=O)CCC2(C)C1 (stereo not given)
inactive: [1] 23.9% | [2] 27.1% | [3] 25.9% | [4] 8.35% | [5] 1.85% | [6] 33%

Cc1cc(Br)c2c(c1N)C(=O)c1ccccc1C2=O
inactive: [1] 23.6% | [2] 35% | [3] 31.4% | [4] -7.75% | [5] 7.1% | [6] 15.6%

O=C1c2ccccc2CC1(c1ccccc1)c1ccccc1
inactive: [1] 15.1% | [2] -5% | [3] -6.6% | [4] 10.5% | [5] -9.85% | [6] -7.5%

COC(=O)C1C2CC3C(OC(=O)C31)C2OC(=O)[C@](OC)(c1ccccc1)C(F)(F)F (stereo not given in full)
inactive: [1] 24.2% | [2] 20.9% | [3] 10.6% | [4] -25.4% | [5] 15.5% | [6] 28.6%

O=C(/C=C/c1cc2ccccc2o1)N1CCN(c2ccccn2)CC1
inactive: [1] 28.6% | [2] 27.6% | [3] 39.2% | [4] 11.3% | [5] 17.9% | [6] 15.8%

CCOC(=O)c1sc(SSc2nc(C)c(C(=O)OCC)s2)nc1C
inactive: [1] -4.4% | [2] -4.7% | [3] 2.7% | [4] 12.9% | [5] 4.75% | [6] 10.1%

Nc1ncnc2c1ncn2C1CCC(COS(N)(=O)=O)C1 (stereo not given)
inactive: [1] 4.3% | [2] 3.65% | [3] 5% | [4] -6.7% | [5] 4.2% | [6] 15.4%

Nc1c(N=Nc2ccc(-c3ccc(N=Nc4ccc(O)c(C(=O)O)c4)cc3)cc2)cc(S(=O)(=O)O)c2ccccc12
active: [1] 91.5% | [2] 96.6% | [3] 94.9% | [4] 93.3% | [5] 91% | [6] 93.1%

CC1(C)CC(=O)C(CC(C(=O)C(=O)Nc2cc(C(F)(F)F)ccc2Cl)C(=O)c2ccco2)C(=O)C1 (stereo not given)
inactive: [1] -1.55% | [2] 30.1% | [3] 18.9% | [4] -22.4% | [5] 13% | [6] 19.1%

CCCCCCCC/C=C\CCCCCCCC(=O)OC
inactive: [1] 33.5% | [2] 43.8% | [3] 49.3% | [4] -32.1% | [5] 44% | [6] 49%

COc1cc(C[C@H]2C(=O)OCC2Cc2ccc(OC)c(OC)c2)ccc1O (stereo not given in full)
inactive: [1] -39.1% | [2] -60.6% | [3] -26.9% | [4] -5.2% | [5] 2.05% | [6] -22.3%

O=C(/C(=C(/Br)I)c1ccccc1)c1ccccc1
inactive: [1] -13.8% | [2] 16% | [3] 26.6% | [4] 14.1% | [5] 42.6% | [6] 28.4%

O=C(O)C1CC[N-]CC1.O=C(O)C1CC[N-]CC1.[NH2-].[NH2-].[Pt+4]
inactive: [1] -5.4% | [2] 14.8% | [3] 2.2% | [4] 12.7% | [5] 2.6% | [6] 18.4%

C[N+](C)(CC(=O)Nc1ccc(Cl)cc1)Cc1ccc2c(c1)CCCC2
active: [1] 99.5% | [2] 99.8% | [3] 99.8% | [4] 99% | [5] 99.3% | [6] 99.7%

NS(=O)(=O)c1ccc(NC(=O)CC(=O)c2ccccc2)cc1
inactive: [1] -57.4% | [2] -32.7% | [3] -36% | [4] 0.35% | [5] -25.6% | [6] -38%

CN1CCN(CCCBr)CC1
inactive: [1] -8.85% | [2] -5.3% | [3] -24.9% | [4] -31.8% | [5] -31.9% | [6] -4.3%

Cc1ccc(CCCC(=O)O)cc1C
inactive: [1] -21.6% | [2] 2.65% | [3] -7.05% | [4] 10.6% | [5] -44.2% | [6] -13.8%

CN(C)CCNC(=O)c1cccc2[nH]c(-c3ccncc3)nc12
inactive: [1] 5.9% | [2] -16.2% | [3] -37.4% | [4] -19.9% | [5] -48% | [6] -89.1%

CCN(CC)CCNC(=O)c1ccccc1NC(=O)C(=O)Nc1ccccc1C(=O)NCCN(CC)CC
inactive: [1] -46.9% | [2] -13.2% | [3] -55.2% | [4] -5.15% | [5] -60.3% | [6] -41.6%

c1ccc(-c2cnc3cccnc3n2)cc1
inactive: [1] -2.1% | [2] -24.7% | [3] -19.2% | [4] -36.5% | [5] -10.1% | [6] -12.6%

Cc1ccc(Cc2ccccc2C(=O)O)cc1
inactive: [1] -5.95% | [2] 1.55% | [3] -2.3% | [4] -42.9% | [5] -2.45% | [6] -6.05%

O=C(Nc1ccc(S(=O)(=O)Nc2nccs2)cc1)c1cccnc1Nc1cccc(Cl)c1
inactive: [1] 36.6% | [2] 8.5% | [3] 22.2% | [4] 1.15% | [5] 13.4% | [6] 61.2%

CCOC(=O)c1nnsc1NC(=O)Nc1ccc(Cc2ccc(NC(=O)Nc3snnc3C(=O)OCC)cc2)cc1
inactive: [1] -14.3% | [2] 8.25% | [3] 12.2% | [4] 18.3% | [5] 5.45% | [6] 10.3%
